phage Ecoli inh = E. coli growth loss with phage present | growth absorbance | inhibition, % at 11.9 µM | 360,000 compounds, 0.26% hits; in the data active = inhibition above about 11%
E coli growth-1 = counter-screen for AddAB inhibitors: E. coli growth inhibition; inhibition, % at 11.9 µM; E. coli V3065 growth, OD600 absorbance, 18 h; AID 449728; 330,000 compounds, 0.27% hits;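 active = inhibition above the campaign's mean inhibition across all tested compounds plus 3 SD, cut at about 9.9% in these data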;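 also: uninfected addAB+ strain grown without phage in ampicillin broth; 0% = DMSO wells and 100% = ciprofloxacin 0.95 µg/ml wells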
AddAB inh = less growth of phage-infected E. coli with AddAB; E. coli expressing H. pylori AddAB, absorbance growth; inhibition, % at 11.9 µM; AID 435030; 330,000 compounds, 0.29% hits; in the data active = inhibition above about 12%;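 also: 0% = vehicle wells of infected cells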
E coli growth-2 = inhibitors of Escherichia coli growth. OD600, 23 h; stronger effect = lower value. OD600 absorbance (concentration not given with the values). 330,000 compounds, 0.21% hits;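 active = OD600 absorbance below the run mean of sample wells minus 3.6 SD, in any replicate, cut at about 0.56 in these data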
Tat export inh = inhibitors of E. coli Tat protein transport; E. coli MC4100 TorA-mCherry Tat export, fluorescence; inhibition, % at 10 µM; 340,000 compounds, 0.036% hits; AID 488895;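 active = mean replicate inhibition at least 50% and at least half of replicates individually reaching 50%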;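 also: exported cargo escapes ClpAP degradation while cytoplasmic cargo is degraded and loses fluorescence; 0% = median of neutral control wells and 100% = median of NaSCN control wells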
RecBCD conf = confirmation: growth loss of phage-infected RecBCD+ E. coli (RecBCD inhibitor screen) | inhibition, % at 11.9 µM | shares compounds with phage Ecoli inh | 890 compounds, 45% hits | E. coli V66 + T4 2- phage, growth OD;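 active = mean inhibition over triplicates exceeding the hit threshold derived in the original primary screen, cut at about 11% in these data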
Ecoli viability = counter-screen for RecBCD inhibitors: inhibitors of bacterial viability | shares compounds with phage Ecoli inh | E. coli viability, absorbance (OD) growth | inhibition, % at 11.9 µM | 890 compounds, 29% hits | AID 651983; in the data active = inhibition above about 20%;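 also: E. coli strain V66 grown with compound alone and no phage infection; 0% = bacteria with DMSO vehicle only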
AddAB phage OD = growth loss of phage-infected AddAB E. coli, RecBCD counter-screen. shares compounds with phage Ecoli inh. E. coli expressing H. pylori AddAB + T4 phage, OD growth; gene 2 mutant T4, recBCD-deleted host. inhibition, % at 11.9 µM. 890 compounds, 45% hits. AID 651984;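 active = mean inhibition above the solvent-only control wells' mean plus 3 SD, cut at about 22% in these data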;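 also: higher means less bacterial growth from phage killing when AddAB is blocked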
An asterisk follows results filed as active; ? = inconclusive; / = not tested or not shown. This is a sample that favours compounds with a hit; in the whole collection about 0.5% have one here.

SMILES	phage Ecoli inh	E coli growth-1	AddAB inh	E coli growth-2	Tat export inh	RecBCD conf	Ecoli viability	AddAB phage OD
Cc1ccc(-n2[nH]c(C)c(C=Nc3ccc(S(=O)(=O)Nc4nccs4)cc3)c2=O)cc1C	9	8	11	0.64	-6	/	/	/
Nc1nc(F)nc2c1ncn2[C@@H]1O[C@H](CO)[C@@H](O)[C@@H]1O	75*	3	8	/	-9	78*	79*	78*
OC(c1ccc(F)cc1)c1ncc(-c2ccc(Oc3ccccc3)cc2)[nH]1 (stereo not given)	5	/	/	/	/	/	/	/
CC(=O)Nc1ccc(C)cc1	1	1	1	0.69	7	/	/	/
Cc1ccc(NN=Cc2ccc3c(c2)OCCO3)cc1Cl	/	/	/	0.66	/	/	/	/
O=C(NNC(=O)c1ccc2ccccc2c1O)Nc1ccc(F)cc1	12*	9	10	0.73	-2	5	6	8
O=[N+]([O-])c1ccc(N/N=C/c2cccc(O)c2O)c(S(=O)(=O)N2CCOCC2)c1	1	0	2	/	-7	/	/	/
CC(C)(C)c1nnc(N/N=C/c2cc(Br)ccc2O)n(N)c1=O	12*	3	12	/	-20	6	10	28*
CC(C)CC(=O)NC(C(=O)NC(C(=O)NC(CC(C)C)C(O)CC(=O)NC(C)C(=O)NC(CC(C)C)C(O)CC(=O)O)C(C)C)C(C)C (stereo not given)	/	/	/	0.69	/	/	/	/
Cc1cccc(Nc2nnc(SCc3cn4ccsc4n3)s2)c1	17*	0	5	0.64	-7	9	11	16
Nc1nnc(-c2ccc([N+](=O)[O-])o2)s1	92*	/	/	0.069*	-21	100*	102*	100*
COC(=O)NN=Cc1cc2c(cc1Br)OCO2	/	/	/	0.69	/	/	/	/
Oc1c(Cl)cc(Cl)c2cccnc12	43*	/	/	0.071*	5	55*	62*	51*
NC(N)=N/N=C/c1ccc(OCc2ccc(Cl)cc2)cc1	3	2	2	/	3	/	/	/
Oc1c(I)cc(Cl)c2cccnc12	32*	44*	31*	0.12*	-14	43*	49*	40*
O=C1c2ccccc2C(=O)c2c1ccc(O)c2O	15*	/	/	/	-1	6	8	6
CCN(CC)S(=O)(=O)c1cccc(C(=O)N/N=C/c2ccc(O)c(O)c2O)c1	14*	10	14*	/	5	6	5	8
CC(=NNC(=O)c1cc(C)[nH]n1)c1ccc(-c2ccccc2)cc1	/	/	/	0.69	/	/	/	/
Cn1nc(C(=O)NCC(=O)Nc2ccc(F)c(F)c2)ccc1=O	11*	/	/	/	/	0	-1	-3
Cc1nnc(SCC2=C(C(=O)O)N3C(=O)C(NC(=O)Cn4cnnn4)C3SC2)s1 (stereo not given)	100*	-1	-3	0.062*	0	104*	106*	1
O=C(Nc1ccccc1)Nc1cc(OCC(F)(F)F)cc(OCC(F)(F)F)c1	16*	/	/	0.69	-3	4	6	2
COc1ccc(C=NNc2cc(C)nc3ccccc23)cc1	/	/	/	0.49*	/	/	/	/
CC(=O)OCC1=C(C(=O)O)N2C(=O)C(NC(=O)COc3ccc(F)cc3)C2SC1 (stereo not given)	3	/	/	0.69	3	/	/	/
CO[C@H]1/C=C/O[C@@]2(C)Oc3c(C)c(O)c4c(O)c(c5c(c4c3C2=O)NC2(CCN(CC(C)C)CC2)N=5)=NC(=O)/C(C)=C\C=C\[C@H](C)[C@H](O)[C@@H](C)[C@@H](O)[C@@H](C)[C@H](OC(C)=O)[C@@H]1C	95*	/	/	/	107*	95*	99*	100*
Cc1ccc2c(Cl)cc(Cl)c(O)c2n1	13*	/	/	0.064*	?	7	9	8
SMILES	phage Ecoli inh	E coli growth-1	AddAB inh	E coli growth-2	Tat export inh	RecBCD conf	Ecoli viability	AddAB phage OD
CC(=O)c1ccc(-n2nncc2C(C)(C)C)cc1	2	0	2	0.7	7	/	/	/
COc1ccccc1C(=O)NC(CCSC)C(=O)NNC(=O)c1ccccc1O (stereo not given)	12*	7	10	0.63	3	3	1	6
Nc1nc(N)c2cc([N+](=O)[O-])ccc2n1	4	/	/	0.6	2	/	/	/
C[n+]1c(-c2ccc(C=NNC(=O)c3ccc(C(=O)NN=Cc4ccc(-c5cn6ccccc6[n+]5C)cc4)cc3)cc2)cn2ccccc21	57*	/	/	/	50*	78*	76*	80*
C=CCC(CC(=O)NC(CO)Cc1ccccc1)C(=O)NC(COC(=O)C(CC=C)Cc1ccc(F)cc1)Cc1c[nH]c2ccccc12 (stereo not given)	/	/	/	0.75	/	/	/	/
OC(CN1CCN(c2ccccn2)CC1)Cn1c2ccccc2c2ccccc21 (stereo not given)	12*	0	5	0.61	6	-4	-4	-4
CC(C)NC(=O)N(C)CC1Oc2c(NC(=O)Nc3ccccc3)cccc2C(=O)N(C(C)CO)CC1C (stereo not given)	/	/	/	0.67	/	/	/	/
COc1ccc(C)c2sc(=NC(=O)c3ccccc3)n(C)c12	100*	0	-4	0.78	-10	-1	1	1
CCCOc1ccc(C(O)=C2C(=O)C(=O)N(CCN(C)C)C2c2ccco2)cc1 (stereo not given)	/	/	/	0.68	/	/	/	/
Cn1c(=O)n(N=Cc2ccccc2)c2ccccc21	/	/	/	0.67	/	/	/	/
O=C(NNC(=O)c1cc2ccccc2cc1O)Nc1ccccc1F	11*	9.9*	12	0.68	-5	6	7	10
CCCC(C#CCCN1C(=O)c2ccccc2C1=O)=C1c2ccccc2C(=O)N1c1ccccc1	/	/	/	0.72	/	/	/	/
CC(=NNC(=O)c1ccc(Cn2cc(Br)cn2)o1)c1cccc(NC(=O)C(C)(C)C)c1	/	/	/	0.66	/	/	/	/
CC(=NNc1cc(C)c2cc(C)ccc2n1)c1ccccn1	17*	/	/	/	/	1	1	3
CCCC=C(CCC)C(NS(=O)(=O)c1cccc2cccnc12)c1ccc(C(=O)OC)cc1 (stereo not given)	/	/	/	0.69	/	/	/	/
Cc1cc(C)cc(NC(=O)Cn2cc3c(n2)CCCCC3)c1	/	-1	2	0.77	/	/	/	/
COc1cccc(/C=N/NC(=O)c2cc(-c3cccn3C)n[nH]2)c1O	12*	4	4	/	-6	6	9	20
N#CCCN(C(=O)COC(=O)C1=NNC(=O)CC1)c1ccccc1	11*	0	1	0.61	-5	-2	-3	-5
Cc1ccc(S(=O)(=O)Nc2nccs2)cc1[N+](=O)[O-]	3	1	3	0.66	-4	/	/	/
Cc1ccnc(NC(c2ccccc2)c2ccc3cccnc3c2O)c1 (stereo not given)	17*	/	/	0.72	-3	9	14	15

From PubChem BioAssay
